Unmarked numbers belong to inactive results. Activity calls are given as the source filed them. Rule as the data show it, unless noted: active = inhibition above about 30%; inactive = the rest.

The target of assay [1] is Nuclear receptor coactivator 3 (Homo sapiens) (UniProt Q9Y6Q9). Put plainly: NCOA3 GAL4-fusion reporter inhibition – cell-based, luminescence, quadruplicate, confirmation (AID 588792;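 active = mean inhibition over 43.08%, the solvent-only control mean plus 3 SD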;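 also: 0% = DMSO treated cells and 100% = gossypol at 36 µM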). The note with it: HEK293 GAL4-SRC3 luciferase reporter, at 3.6 µM, active compounds read high.
Chain of Nuclear receptor coactivator 3 (Homo sapiens) (Q9Y6Q9 whole entry, looked up, the tested form may be a part): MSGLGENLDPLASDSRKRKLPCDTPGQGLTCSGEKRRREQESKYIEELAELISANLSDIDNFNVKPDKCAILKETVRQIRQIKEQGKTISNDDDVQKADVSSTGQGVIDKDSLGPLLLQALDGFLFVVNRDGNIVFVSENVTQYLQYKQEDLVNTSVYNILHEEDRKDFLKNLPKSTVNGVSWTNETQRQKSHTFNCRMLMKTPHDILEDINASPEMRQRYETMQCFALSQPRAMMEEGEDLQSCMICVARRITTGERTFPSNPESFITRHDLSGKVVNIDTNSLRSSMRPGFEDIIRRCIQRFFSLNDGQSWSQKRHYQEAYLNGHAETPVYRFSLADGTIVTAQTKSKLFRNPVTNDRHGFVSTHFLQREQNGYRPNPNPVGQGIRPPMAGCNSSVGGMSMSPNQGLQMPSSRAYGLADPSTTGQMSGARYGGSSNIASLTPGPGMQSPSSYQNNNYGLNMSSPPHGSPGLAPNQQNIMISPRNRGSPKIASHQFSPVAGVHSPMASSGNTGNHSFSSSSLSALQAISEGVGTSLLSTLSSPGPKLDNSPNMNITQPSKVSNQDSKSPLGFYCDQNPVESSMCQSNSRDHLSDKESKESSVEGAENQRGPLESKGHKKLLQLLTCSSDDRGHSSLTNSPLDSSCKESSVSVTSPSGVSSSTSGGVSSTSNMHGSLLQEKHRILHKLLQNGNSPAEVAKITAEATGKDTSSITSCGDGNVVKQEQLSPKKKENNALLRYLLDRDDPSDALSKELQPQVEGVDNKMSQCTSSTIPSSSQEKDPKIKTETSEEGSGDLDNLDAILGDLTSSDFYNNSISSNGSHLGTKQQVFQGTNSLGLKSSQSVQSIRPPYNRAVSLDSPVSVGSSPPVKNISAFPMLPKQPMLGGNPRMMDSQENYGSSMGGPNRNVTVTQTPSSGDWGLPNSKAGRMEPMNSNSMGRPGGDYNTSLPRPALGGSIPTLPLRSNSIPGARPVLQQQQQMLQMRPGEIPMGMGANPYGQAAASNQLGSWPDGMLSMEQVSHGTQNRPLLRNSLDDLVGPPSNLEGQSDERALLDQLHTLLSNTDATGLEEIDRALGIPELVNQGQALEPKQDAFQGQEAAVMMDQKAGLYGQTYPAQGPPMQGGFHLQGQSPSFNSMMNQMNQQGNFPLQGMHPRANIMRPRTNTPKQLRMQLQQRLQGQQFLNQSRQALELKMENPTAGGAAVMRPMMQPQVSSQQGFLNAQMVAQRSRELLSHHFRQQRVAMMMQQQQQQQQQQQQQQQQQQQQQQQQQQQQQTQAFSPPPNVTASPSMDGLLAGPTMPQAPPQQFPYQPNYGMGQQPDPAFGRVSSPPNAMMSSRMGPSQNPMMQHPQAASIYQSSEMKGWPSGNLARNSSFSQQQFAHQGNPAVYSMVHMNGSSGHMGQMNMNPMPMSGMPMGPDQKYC
Assay [2] deals with transactivating tegument protein VP16 (Human herpesvirus 1), Gal4-VP16 luciferase reporter. The assay can be described thus: repression of VP16-driven luciferase reporter – cell-based, luminescence, high throughput, counter-screen for SRC3 inhibitor project (AID 588794). The conditions noted are these: mammalian cells, at 3.6 µM, active compounds read high. In general terms: A reporter such as luciferase makes a cellular process visible.

Assay [3] has as its target Nuclear receptor coactivator 1 (Homo sapiens) (UniProt Q15788). Put plainly: NCOA1 GAL4-fusion reporter inhibition – cell-based, luminescence, quadruplicate, confirmation (AID 588820;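 active = mean inhibition above 46.68%, the untreated control wells mean plus 3 SD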;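 also: 0% = DMSO wells and 100% = gossypol 36 µM treated wells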). The note with it: HEK293 GAL4-SRC1 luciferase reporter, at 3.6 µM, active compounds read high.
A short description of assay [4]: repression of VP16-driven luciferase reporter – cell-based, luminescence, high throughput, counter-screen for SRC1 inhibitor project (AID 588824; in the data active = inhibition above about 25%). The conditions noted are these: cell-based VP16 transactivation luciferase luminescence; at 3.6 µM; active compounds read high.
Assay [5] relates to transactivating tegument protein VP16 (Human herpesvirus 1). Put plainly: compounds suppressing VP16-driven luciferase signal – cell-based, luminescence, single concentration, counter-screen for SRC2 inhibitor project (AID 652007; in the data active = inhibition above about 36%). The note with it: cell-based VP16 transactivation luciferase reporter, at 8.9 µM, active compounds read high.
In assay [6] the target is Nuclear receptor coactivator 2 (Homo sapiens) (UniProt Q15596). The assay can be described thus: inhibition of GAL4-SRC2 driven luciferase expression – cell-based, luminescence, HEK293, triplicate, confirmation (AID 652008;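 active = mean inhibition above 46.5%, the solvent-only control mean plus 3 SD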;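 also: 0% = DMSO-treated cells and 100% = Gossypol at 36 µM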). The note with it: HEK293 GAL4-SRC2 luciferase reporter, at 8.9 µM, active compounds read high.
Assay [7] can be described thus: StAR promoter reporter inhibitors, counter-screen for LRH-1 inverse agonist project, cell-based, luminescence, high throughput (AID 651611; in the data active = inhibition above about 28%). The note with it: StAR promoter luciferase reporter counterscreen, at 3.6 µM, active compounds read high. In general terms: The purpose of a counterscreen is to sort out artefacts and off-target activity.
The target of assay [8] is Nuclear receptor subfamily 5 group A member 2 (Homo sapiens) (UniProt O00482). The assay can be described thus: NR5A2 activity suppression in reporter cells – cell-based, luminescence, confirmation (AID 651613; in the data active = inhibition above about 42%;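 also: HEK293T cells co-transfected with LRH-1 and StAR promoter luciferase reporter; 0% = vehicle wells and 100% = parental cells lacking receptor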). The note with it: cell-based LRH-1 luciferase reporter, inverse agonism; at 3.6 µM; active compounds read high.
Chain of Nuclear receptor subfamily 5 group A member 2 (Homo sapiens) (O00482 whole entry, looked up): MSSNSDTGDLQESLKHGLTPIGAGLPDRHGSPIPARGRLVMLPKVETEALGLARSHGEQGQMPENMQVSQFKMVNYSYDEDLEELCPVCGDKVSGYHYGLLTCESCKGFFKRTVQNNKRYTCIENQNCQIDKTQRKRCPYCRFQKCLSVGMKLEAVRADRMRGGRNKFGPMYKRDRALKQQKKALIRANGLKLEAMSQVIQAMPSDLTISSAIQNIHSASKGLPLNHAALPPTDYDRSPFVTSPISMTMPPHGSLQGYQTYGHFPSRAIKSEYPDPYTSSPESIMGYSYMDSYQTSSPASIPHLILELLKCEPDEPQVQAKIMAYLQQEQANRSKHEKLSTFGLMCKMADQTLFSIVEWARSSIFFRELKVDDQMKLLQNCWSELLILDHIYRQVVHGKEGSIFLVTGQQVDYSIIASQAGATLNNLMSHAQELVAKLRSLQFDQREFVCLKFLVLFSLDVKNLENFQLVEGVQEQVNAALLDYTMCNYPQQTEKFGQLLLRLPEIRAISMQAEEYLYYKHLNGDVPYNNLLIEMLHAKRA
Assay [9] has as its target Steroidogenic factor 1 (Homo sapiens) (UniProt Q13285). Put plainly: inverse agonism at SF1 nuclear receptor – cell-based, luminescence, high throughput, counter-screen for LRH-1 inverse agonist project (AID 651614; in the data active = inhibition above about 44%;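 also: cells cotransfected with StAR promoter reporter and SF1 expression vector; 0% = vehicle on cells with receptor and 100% = vehicle on cells lacking receptor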). The note with it: cell-based SF1 luciferase reporter, at 3.6 µM, active compounds read high.
The nature of assay [10]: compounds suppressing VP16-driven luciferase signal – cell-based, luminescence, high throughput, counter-screen for LRH-1 inverse agonist project (AID 651615; in the data active = inhibition above about 33%). The note with it: Gal4-VP16 luciferase reporter cells, at 3.6 µM, active compounds read high.

Chain of Steroidogenic factor 1 (Homo sapiens) (Q13285 whole entry, looked up, the tested form may be a part): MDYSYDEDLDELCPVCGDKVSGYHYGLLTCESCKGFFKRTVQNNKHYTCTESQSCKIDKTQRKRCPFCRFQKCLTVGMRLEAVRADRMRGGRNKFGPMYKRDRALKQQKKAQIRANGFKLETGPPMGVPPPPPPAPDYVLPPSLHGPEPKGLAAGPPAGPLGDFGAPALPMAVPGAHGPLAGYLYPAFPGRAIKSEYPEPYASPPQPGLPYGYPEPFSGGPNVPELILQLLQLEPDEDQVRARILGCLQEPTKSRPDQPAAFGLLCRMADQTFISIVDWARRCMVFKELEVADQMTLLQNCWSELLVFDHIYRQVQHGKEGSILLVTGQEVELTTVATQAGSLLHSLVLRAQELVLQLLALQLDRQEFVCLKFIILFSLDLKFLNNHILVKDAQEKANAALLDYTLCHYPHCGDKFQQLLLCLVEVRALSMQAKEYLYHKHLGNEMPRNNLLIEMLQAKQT
Chain of Nuclear receptor coactivator 1 (Homo sapiens) (Q15788 whole entry, looked up, the tested form may be a part): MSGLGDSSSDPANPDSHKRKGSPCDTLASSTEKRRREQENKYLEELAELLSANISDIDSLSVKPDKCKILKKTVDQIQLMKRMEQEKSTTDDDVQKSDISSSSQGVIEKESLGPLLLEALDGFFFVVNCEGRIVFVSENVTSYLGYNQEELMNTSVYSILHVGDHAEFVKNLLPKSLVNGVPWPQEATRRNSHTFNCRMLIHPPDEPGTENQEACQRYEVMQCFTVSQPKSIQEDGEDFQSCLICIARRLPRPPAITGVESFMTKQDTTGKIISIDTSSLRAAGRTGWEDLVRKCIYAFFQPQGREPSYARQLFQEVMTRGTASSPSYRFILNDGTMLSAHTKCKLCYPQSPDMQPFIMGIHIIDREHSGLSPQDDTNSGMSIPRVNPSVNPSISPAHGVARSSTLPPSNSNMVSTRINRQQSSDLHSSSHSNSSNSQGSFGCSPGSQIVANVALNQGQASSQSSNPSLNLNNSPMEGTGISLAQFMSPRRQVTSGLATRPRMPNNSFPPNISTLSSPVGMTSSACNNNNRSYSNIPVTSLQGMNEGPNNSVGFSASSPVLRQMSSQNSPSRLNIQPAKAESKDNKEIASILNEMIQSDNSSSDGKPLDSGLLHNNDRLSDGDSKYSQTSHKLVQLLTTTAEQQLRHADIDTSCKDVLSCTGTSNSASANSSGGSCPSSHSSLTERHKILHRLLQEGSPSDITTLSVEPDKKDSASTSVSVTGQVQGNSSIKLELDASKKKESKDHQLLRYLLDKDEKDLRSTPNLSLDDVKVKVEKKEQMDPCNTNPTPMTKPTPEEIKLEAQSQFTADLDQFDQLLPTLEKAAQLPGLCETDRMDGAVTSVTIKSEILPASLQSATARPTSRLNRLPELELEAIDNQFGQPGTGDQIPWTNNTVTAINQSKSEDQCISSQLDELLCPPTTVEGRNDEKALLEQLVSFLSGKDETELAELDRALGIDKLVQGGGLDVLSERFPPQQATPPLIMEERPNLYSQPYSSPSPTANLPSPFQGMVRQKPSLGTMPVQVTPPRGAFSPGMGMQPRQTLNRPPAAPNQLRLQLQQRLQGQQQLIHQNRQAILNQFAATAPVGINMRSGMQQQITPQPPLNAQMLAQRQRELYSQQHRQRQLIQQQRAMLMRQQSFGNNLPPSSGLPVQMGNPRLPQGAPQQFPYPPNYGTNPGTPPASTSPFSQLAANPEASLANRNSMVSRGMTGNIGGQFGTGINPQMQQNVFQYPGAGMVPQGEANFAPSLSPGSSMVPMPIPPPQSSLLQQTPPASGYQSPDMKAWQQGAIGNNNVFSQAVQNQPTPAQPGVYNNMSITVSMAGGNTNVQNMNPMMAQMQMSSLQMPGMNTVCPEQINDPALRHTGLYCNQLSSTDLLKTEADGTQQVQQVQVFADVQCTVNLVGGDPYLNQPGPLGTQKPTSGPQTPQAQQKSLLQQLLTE

As usually defined, the inhibition is the change of the read-out against control, counted positive when it falls. For the molecule `Cc1ccc(C(=O)CN2C(=O)c3ccccc3S2(=O)=O)cc1`, the inhibition is 31.6% in [1]; 48.8% (active) in assay [2]; -23.7% in assay [3]; 41.4% (active) in assay [4]; 65% (active) in [5]; 61.9% (active) in [6].
On to `CCC(=O)NC(c1ccc(C)cc1)c1ccc2cccnc2c1O` (configuration not stated), for which the inhibition in [1] was 55.7% (active); in assay [2], 38.1% (active); in assay [3], 45.3%; in assay [4], 53.4% (active); in assay [5], -3.42%; in assay [6], 24.4%.
On to `CNc1ccc2ncc(-c3ccc(OC)c(OC)c3)n2n1`, for which the inhibition is 80.1% (active) in assay [1]; 63.1% (active) in [2]; 75.4% (active) in assay [3]; 60.1% (active) in [4]; -12.4% in assay [5]; 37.3% in assay [6].
On to `c1cc2c(cc1C1=NNC(=NC3CC3)SC1)OCCO2`, for which the inhibition in assay [1] was 52.8% (active); in assay [2] it was 46.4% (active); in [3], 15.5%; in assay [4], 38% (active); in [5] it was 59.7% (active); in assay [6], 79.5% (active).
As to `O=S(=O)(NCC1CCCO1)c1ccc(-c2ccc(S(=O)(=O)NCC3CCCO3)cc2)cc1` (configuration not stated), the inhibition is 9.93% in assay [1]; 41.9% (active) in assay [2]; 24.6% in assay [7]; 69.5% (active) in [8]; 61.2% (active) in assay [9]; 56.7% (active) in [10].
Take `N#CC(c1cccc(Cl)c1)c1ccc2c(C(F)(F)F)cc(C(F)(F)F)nc2n1` (configuration not stated): the inhibition in assay [1] is 59.4% (active); in [2] it was 84% (active); in assay [7], 82.3% (active); in assay [8] it was 107% (active); in assay [9] it was 95.5% (active); in [10] it was 88.9% (active).
Regarding `COc1ccc(NC(=O)c2cc(-c3cc(Cl)ccc3C)n[nH]2)cc1OC`, the inhibition in assay [1] was 20.2%; in assay [2] it was 50.6% (active); in assay [7] it was 30.7% (active); in assay [8], 57% (active); in assay [9] it was 61.1% (active); in assay [10] it was 64.4% (active).
